The record followed here is PubChem BioAssay (NCATS).

Experiment [1] has as its target Cytochrome P450 3A4 (Homo sapiens) (UniProt P08684). The experiment is described as follows: qHTS Assay for Inhibitors and Substrates of Cytochrome P450 3A4 (AID 884). Further: nearly all actives have a fitted effect of over 50% in size. Further: potency means the concentration at half of the fitted maximal effect. On activity change, negative = inhibition: series mostly up to about 57 µM; on the % scale 0 is the no-effect control and ±100 the full control effect. The gist of the method: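 20 nM human CYP3A4 with 25 uM Luciferin-PPXE (at KM) in 200 mM KPO4, preincubated 10 min with compound; NADPH regeneration started a 60 min RT reaction. Luciferin detected by luminescence, normalized to 57 uM ketoconazole as full inhibition.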
For orientation: qHTS replaces the single test concentration by a dilution series.

The target is the same in experiment [2]. The experiment in a line: qHTS Assay for Activators of Cytochrome P450 3A4 (AID 885). Further: nearly all actives have a fitted effect of over 65% in size. Further: potency means the concentration at half of the fitted maximal effect. A digest of the protocol:
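Steps: enzyme/substrate mix dispensed; compound added, 10 min RT; NADPH regeneration solution added, 60 min RT; luciferin detection buffer stops reaction; 20 min later luminescence measured.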

Experiment [3] deals with Cytochrome P450 2C9 (Homo sapiens) (UniProt P11712). The experiment is described as follows: qHTS Assay for Inhibitors and Substrates of Cytochrome P450 2C9 (AID 883). Further: nearly all actives have a fitted effect of over 60% in size. Further: potency means the concentration at half of the fitted maximal effect. On activity change, negative = inhibition: on the % scale 0 is the no-effect control and ±100 the full control effect. The gist of the method:
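Inhibition of CYP2C9 is scored as loss of luminescence, with 57uM sulphaphenazole defining 100% inhibition. Substrate Luciferin-H is used at 100uM, equal to its KM; enzyme at 10nM in 25mM KPO4, 60 min at 37C with NADPH regeneration.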

The target in experiment [4] is Alpha-galactosidase (Coffea arabica) (UniProt Q42656). The experiment is described as follows: Counterscreen for Glucocerebrosidase Inhibitors: qHTS Assay for Coffee Bean alpha-Galactosidase at pH 4.5 (AID 957).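 Further: series mostly up to about 77 µM; plate controls were enzyme alone for no effect and no enzyme for full effect.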 The gist of the method: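 Green coffee bean enzyme (2 nM final) was incubated with compounds (0.7 nM to 77 uM) and 4-methylumbelliferyl alpha-D-galactopyranoside (80 uM final) in 50 mM citric acid, 0.005% Tween-20, pH 4.5, 20 min at room temperature; AC50 from Hill fits.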
Sequence of Alpha-galactosidase (Coffea arabica) (Q42656 whole entry, looked up): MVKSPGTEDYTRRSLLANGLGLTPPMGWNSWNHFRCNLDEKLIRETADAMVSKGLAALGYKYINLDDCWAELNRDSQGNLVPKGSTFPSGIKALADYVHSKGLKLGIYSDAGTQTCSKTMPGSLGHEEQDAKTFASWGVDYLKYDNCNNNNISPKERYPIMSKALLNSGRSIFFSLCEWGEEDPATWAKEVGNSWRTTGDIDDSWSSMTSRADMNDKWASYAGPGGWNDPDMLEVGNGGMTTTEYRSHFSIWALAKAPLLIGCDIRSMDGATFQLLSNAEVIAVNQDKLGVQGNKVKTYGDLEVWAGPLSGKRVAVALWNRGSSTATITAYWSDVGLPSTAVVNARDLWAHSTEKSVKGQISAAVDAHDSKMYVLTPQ

Experiment [5] has the same target. The experiment is described as follows: Counterscreen for Glucocerebrosidase Inhibitors: qHTS Assay for Coffee Bean alpha-Galactosidase at pH 5.9 (AID 998).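 Further: plate controls were uninhibited enzyme for no effect and no-enzyme basal signal for full effect.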 The gist of the method: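 Compounds were titrated from 0.7 nM to 77 uM against green coffee bean alpha-galactosidase (2 nM) using 80 uM fluorogenic 4-methylumbelliferyl substrate. After 20 min at room temperature, reactions were stopped at pH 10 and read by fluorescence.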
In general terms: The purpose of a counterscreen is to sort out artefacts and off-target activity.

In experiment [6] the target is Cytochrome P450 2C19 (Homo sapiens) (UniProt P33261). The experiment in a line: qHTS Assay for Inhibitors and Substrates of Cytochrome P450 2C19 (AID 899). Further: nearly all actives have a fitted effect of over 60% in size. Further: potency means the concentration at half of the fitted maximal effect. On activity, negative = inhibition: on the % scale 0 is the no-effect control and ±100 the full control effect. The gist of the method: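 5nM enzyme + 10uM Luciferin-H EGE (=KM), 50mM KPO4; cpd pin-transferred, 10 min 37C; NADPH regen, 60 min 37C; stopped w/ luciferin detection reagent, 20 min; luminescence. Normalized to 57uM ketoconazole (AC100).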
Sequence of Cytochrome P450 2C19 (Homo sapiens) (P33261 whole entry, looked up): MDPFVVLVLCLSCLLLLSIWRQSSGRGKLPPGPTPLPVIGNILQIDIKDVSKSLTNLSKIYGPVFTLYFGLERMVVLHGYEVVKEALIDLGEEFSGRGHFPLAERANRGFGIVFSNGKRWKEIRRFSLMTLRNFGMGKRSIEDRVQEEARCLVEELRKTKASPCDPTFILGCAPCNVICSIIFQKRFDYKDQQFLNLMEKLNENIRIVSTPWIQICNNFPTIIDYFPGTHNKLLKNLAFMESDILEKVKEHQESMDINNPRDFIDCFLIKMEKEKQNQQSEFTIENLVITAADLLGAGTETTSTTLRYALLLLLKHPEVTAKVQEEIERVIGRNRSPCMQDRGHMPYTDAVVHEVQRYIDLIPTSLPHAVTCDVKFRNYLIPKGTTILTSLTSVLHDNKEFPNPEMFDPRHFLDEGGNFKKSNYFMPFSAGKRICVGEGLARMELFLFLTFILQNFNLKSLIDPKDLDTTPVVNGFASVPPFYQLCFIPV

Experiment [7] addresses Cytochrome P450 2D6 (Homo sapiens) (UniProt P10635). The experiment is described as follows: qHTS Assay for Inhibitors and Substrates of Cytochrome P450 2D6 (AID 891). Further: nearly all actives have a fitted effect of over 60% in size. Further: potency means the concentration at half of the fitted maximal effect.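 On activity change, negative = inhibition: luciferin methyl ether substrate demethylated by CYP2D6 with NADPH regeneration; on the % scale 0 is the no-effect control and ±100 the full control effect.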 A digest of the protocol: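 Human CYP2D6 (5 nM) with 30 uM Luciferin-ME EGE (at Km) in 100 mM KPO4, compound preincubated 10 min, then NADPH regeneration system for 60 min at room temperature. Luciferin read by luminescence; normalized to 1.43 uM quinidine.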

Experiment [8] can be described thus: Confirmation and Secondary Assay for Modulators of Hemoglobin Beta Chain Splicing at IVS2 654 locus (AID 910).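 Further: HeLa cells stably carrying EGFP split by mutant beta-globin IVS2-654 intron; per-well total GFP intensity by laser scanning cytometry after 2-day treatment; % of control where 0% means no effect.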 A digest of the protocol: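 Readout: per-well total peak green fluorescence (488 nm ex, 500–520 nm em) from objects 5–250 µm, reflecting correct splicing of an EGFP-654 reporter. Compounds were applied for 2 days at 37 °C to overnight-plated HeLa EGFP-654 cells; controls were DMSO and 500 nM IVS2-654 PNA.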

The nature of experiment [9]: Confirmation and Secondary Assay for Modulators of Hemoglobin Beta Chain Splicing at IVS2 705 locus (AID 930).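 Further: HeLa cells stably expressing the EGFP-705 splicing reporter; GFP fluorescence per well restored by corrected splicing of the IVS2-705 intron in EGFP; series mostly up to about 46 µM; % of control where 0% means no effect.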 A digest of the protocol:
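Splice-correction reporter: EGFP cDNA split by beta-globin intron 2 bearing the 705 mutation, stably in HeLa. Compound incubation 2 days, 37C; fluorescent objects 5-250 µm summed per well.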

A number with no mark means an inactive call. Records with an inconclusive call do not appear. Activity calls are given as the source filed them. The call rests on the fitted dose curve; in most records, active means well fitted curve in the direction sought with a large enough effect; inconclusive means small, poorly fitted or top-dose-only effect, or another doubt; inactive means no such curve, though single readings can be large; an effect the other way counts as inactive or inconclusive.

Sequence of Cytochrome P450 2C9 (Homo sapiens) (P11712 whole entry, looked up): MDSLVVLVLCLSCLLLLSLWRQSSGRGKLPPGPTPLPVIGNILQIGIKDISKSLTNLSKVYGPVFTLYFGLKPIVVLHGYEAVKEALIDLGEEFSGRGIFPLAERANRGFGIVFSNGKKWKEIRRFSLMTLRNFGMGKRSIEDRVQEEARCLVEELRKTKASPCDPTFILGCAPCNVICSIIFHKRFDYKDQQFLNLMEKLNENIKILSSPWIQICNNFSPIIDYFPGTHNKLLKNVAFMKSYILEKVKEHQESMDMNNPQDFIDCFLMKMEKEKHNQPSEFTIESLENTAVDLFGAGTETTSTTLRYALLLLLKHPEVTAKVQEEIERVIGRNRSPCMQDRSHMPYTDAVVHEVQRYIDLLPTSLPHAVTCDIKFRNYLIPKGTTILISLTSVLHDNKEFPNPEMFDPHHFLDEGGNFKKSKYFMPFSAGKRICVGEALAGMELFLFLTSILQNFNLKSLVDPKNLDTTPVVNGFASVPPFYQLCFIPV
Sequence of Cytochrome P450 3A4 (Homo sapiens) (P08684 whole entry, looked up): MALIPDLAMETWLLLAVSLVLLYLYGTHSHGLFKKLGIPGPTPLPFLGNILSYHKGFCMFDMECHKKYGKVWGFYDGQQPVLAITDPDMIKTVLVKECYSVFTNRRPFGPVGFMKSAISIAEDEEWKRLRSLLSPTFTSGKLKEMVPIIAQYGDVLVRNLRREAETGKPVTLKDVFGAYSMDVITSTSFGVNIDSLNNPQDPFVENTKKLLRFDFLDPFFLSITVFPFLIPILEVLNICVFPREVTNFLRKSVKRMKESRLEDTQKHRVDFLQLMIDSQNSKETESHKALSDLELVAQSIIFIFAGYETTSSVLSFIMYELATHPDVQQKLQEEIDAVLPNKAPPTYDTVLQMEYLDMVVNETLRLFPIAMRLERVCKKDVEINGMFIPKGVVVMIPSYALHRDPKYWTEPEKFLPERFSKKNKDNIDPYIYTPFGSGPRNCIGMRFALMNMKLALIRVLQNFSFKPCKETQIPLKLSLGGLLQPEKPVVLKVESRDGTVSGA
Sequence of Cytochrome P450 2D6 (Homo sapiens) (P10635 whole entry, looked up): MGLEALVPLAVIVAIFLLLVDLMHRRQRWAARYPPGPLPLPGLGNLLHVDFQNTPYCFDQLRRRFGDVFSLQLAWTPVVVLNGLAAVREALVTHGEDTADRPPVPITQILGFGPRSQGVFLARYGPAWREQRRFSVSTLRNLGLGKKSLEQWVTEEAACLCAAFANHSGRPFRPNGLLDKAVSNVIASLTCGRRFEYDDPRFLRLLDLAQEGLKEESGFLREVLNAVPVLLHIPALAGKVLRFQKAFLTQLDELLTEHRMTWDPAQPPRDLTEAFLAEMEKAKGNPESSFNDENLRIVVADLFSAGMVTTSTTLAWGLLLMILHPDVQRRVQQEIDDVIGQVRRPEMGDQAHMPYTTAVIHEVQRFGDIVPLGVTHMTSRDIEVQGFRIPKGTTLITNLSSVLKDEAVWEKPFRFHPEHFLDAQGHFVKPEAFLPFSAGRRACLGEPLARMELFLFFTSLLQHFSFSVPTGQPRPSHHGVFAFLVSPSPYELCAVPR

With `c1cc(Cc2cnc[nH]2)ccn1`, in experiment [1], the Potency is 3980 nM (active). Further, the Potency entry in [2] was “inactive”.
On to `CCCCCCCCCC[Si](C)(C)CCC(=O)N[C@@H](Cc1ccc(C)cc1)c1ccccc1`, for which the Potency result in [3] is “inactive”. The outcome in [4] and in [5] was inactive.
As to `CC(=O)[C@]1(O)CCC2C3C=C(Cl)C4=CC(=O)C5CC5[C@@]4(C)C3CC[C@]21C` (some centres not stated), the Potency entry in [1] is “inactive”.
Regarding `O=S(=O)(O)c1cc(N=C=S)ccc1/C=C/c1ccc(N=C=S)cc1S(=O)(=O)O`, the Potency in experiment [1] is 12600 nM (active). Moreover, the Potency result in experiment [2] was “inactive”.
For `N#CC(C#N)=NNc1cccc(Cl)c1`, in that order: 1260 nM (active) and “inactive”.
As to `CC(=O)OCC(=O)[C@@]1(O)CCC2C3CC[C@H]4CC(O)CC[C@@]4(C)C3C(=O)C[C@]21C` (some centres not stated), the Potency in experiment [1] was 12600 nM (active). Further, in [2], the Potency entry was “inactive”.
Consider `Nc1nc(N)c2nc(CNc3ccc(C(=O)N[C@H](CCC(=O)O)C(=O)O)cc3)cnc2n1`, for which, in experiment [3], the Potency entry was “inactive”. Also, the outcome in [4] and in experiment [5] was inactive.
As for `CC(=O)OC1CC[C@@]2(C)C3CC(=O)[C@]4(C)C(C(C)=O)=CCC4C3CC[C@H]2C1` (some centres not stated), the Potency result in experiment [1] is “inactive”. For the same molecule, the Potency in [2] was 5010 nM (active).
For `CC(C)C1C(=O)N2CCCC2[C@]2(O)O[C@@](NC(=O)[C@@H]3C=C4c5cccc6[nH]cc(c56)C[C@H]4N(C)C3)(C(C)C)C(=O)N12` (some centres not stated) the same measures were 1260 nM (active) and “inactive”.
As to `O=c1c2ccccc2c2ccccc2c(=O)n1-c1cc2c3ccccc3ccc2c2ccccc12`, the Potency in experiment [3] is 316 nM (active); in experiment [6], 158 nM (active).
In the case of `c1ccc(-c2cc3c(nc2-c2ccccc2)CCNC3)cc1`, the values for the activity change, negative = inhibition in experiment [3] and in experiment [7] were -10% [at 11.4 µM] and 5.57% [at 11.4 µM], respectively. Further, the activity change, positive = activation in [2] was -45.7% [at 11.4 µM]. Also, the activity, negative = inhibition in [6] was 24.9% [at 11.4 µM].
With `O=[N+]([O-])c1ccc(S(=O)(=O)Cc2ccccc2)c([N+](=O)[O-])c1`, the Potency in experiment [3] is 3160 nM (active); in experiment [1], 316 nM (active); in [6], 2000 nM (active). Besides, the activity change, positive = activation in [2] is -105% [at 11.4 µM].
As for `COc1cc2c(cc1O)C(CCc1ccc(Cl)cc1)N(C)CC2` (configuration not stated), in experiment [1], the Potency result was “inactive”.
For the molecule `C[C@@]12CC[C@@H]3[C@H](CCC4=CC(=O)CC[C@]43C)[C@@H]1CC[C@@H]2C(=O)Cn1cnc2c(=S)nc[nH]c21`, the activity change, negative = inhibition in experiment [1] was 119% [at 11.4 µM]. Also, the Potency in experiment [2] is 3160 nM (active).
`C=CCc1cc(OC)c2c(c1OC)OCO2`: the Potency in experiment [1] is 7940 nM (active). Moreover, the Potency entry in [2] and in [8] was “inactive” each time. Further, the result in [9] was inactive.
Take `CN(C)C1C(=O)C(C(N)=O)=C(O)[C@@]2(O)C(=O)C3=C(O)c4c(O)cccc4[C@](C)(O)C3C(O)C12` (some centres not stated): the Potency result in experiment [1] and in [8] was “inactive” in each case. The outcome in experiment [9] was inactive.
For the molecule `CC1(C)C(=O)[C@@H]2OC2[C@@]2(C)C1CC(O)[C@]1(C)C2CC[C@@]2(C)C(c3ccoc3)OC(=O)C3OC312` (some centres not stated), the Potency in experiment [1] was 1000 nM (active). Moreover, the Potency entry in experiment [2] and in experiment [8] was “inactive” each time. Besides, in experiment [9], the outcome was inactive.
As for `CC1(C)C(=O)C=C[C@]2(C)C1CC(=O)[C@]1(C)C2CC[C@@]2(C)C(c3ccoc3)OC(=O)C3O[C@@]321` (some centres not stated), in experiment [1], the Potency is 2510 nM (active). Besides, the Potency result in experiment [2] is “inactive”.
Regarding `C[C@@]12CC[C@@H]3[C@@H](CC[C@H]4C[C@@H](O)CC[C@]43C)[C@H]1CC[C@@H]2c1cc(C(F)(F)F)n[nH]1`, in experiment [1], the activity change, negative = inhibition was 103% [at 11.4 µM]. In addition, the Potency in experiment [2] and in [6] was 2510 nM (active) in each case.
Consider `C[C@@]12CC[C@@H]3c4ccc(O)cc4C[C@H](CCCCCCCCCS(=O)CCCC(F)(F)C(F)(F)F)[C@H]3[C@@H]1CC[C@@H]2O` (some centres not stated), for which the Potency result in experiment [2] is “inactive”.
As for `COC(=O)[C@@]1(Cc2ccc(F)cc2)[C@H]2c3cc(C(=O)N(C)C)[nH]c3C[C@H]2CN1C(=O)c1ccccc1`, in experiment [1], the Potency is 631 nM (active). In addition, the Potency entry in experiment [2] was “inactive”.
For the molecule `OC[C@@H]1O[C@@H](n2cnc3cncnc32)[C@@H](O)[C@H]1O`, the Potency result in [1] was “inactive”. In addition, the result in [4] and in [5] was inactive.
Turning to `CCCCCCCCCCCCCC(=O)OC1C(C)[C@@]2(O)C(C=C(CO)C[C@]3(O)C(=O)C(C)=C[C@H]23)[C@@H]2C(C)(C)[C@]12OC(C)=O` (some centres not stated), the Potency result in experiment [1] and in experiment [8] was “inactive” each time. Besides, in experiment [9], the call was inactive.
In the case of `COC(=O)NC/C=C\c1nc(CC/C=C\C(=O)O[C@H]2C[C@H]3CC(=O)O[C@@H](/C=C\CC(C)C)C[C@@H]4CC[C@H](C)[C@H](C[C@@H](OC)C[C@H](C2)O3)O4)co1`, the Potency in experiment [1] is 5010 nM (active). In addition, the activity change, positive = activation in experiment [2] was -81.2% [at 11.4 µM]. In experiment [6], the activity, negative = inhibition is 68.9% [at 11.4 µM].
On to `O=C1c2ccccc2-c2cc([N+](=O)[O-])c([N+](=O)[O-])cc21`, for which the Potency is 501 nM (active) in [1], 3160 nM (active) in [7] and 398 nM (active) in experiment [6]. The activity change, positive = activation in [2] was -119% [at 11.4 µM].
Turning to `CC(C)CCCC1(C)C=Cc2c(O)c3c(c(CCC(C)C)c2O1)OC12C(CC4CC1C(C)(C)OC2(CCC(C)C(=O)O)C4O)C3=O` (configuration not stated), the Potency entry in experiment [1] and in [8] was “inactive” throughout. Besides, the molecule was classed as inactive in [9].
